Results on 13 compounds are retold here after PubChem BioAssay (NCATS).

Unmarked numbers belong to inactive results. Inconclusive results are not listed. Active and inactive are the calls of the source. Unless noted, the call rests on the fitted dose curve; in most records, active means well fitted curve in either direction with a large enough effect (not every such curve was filed as active); inconclusive means small, poorly fitted or top-dose-only effect, or another doubt; inactive means flat fitted curve, though single readings scatter.

The target of experiment [1] is Lysosomal acid glucosylceramidase (Homo sapiens) (UniProt P04062). Kind of experiment: Glucocerebrosidase-p2 (AID 348; in the data active means potency below about 10 µM; further: potency means the concentration at half of the fitted maximal effect). The note with it: purified GBA, blue fluorogenic substrate, 40 min. The method in brief: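 Compounds titrated from 0.6 nM upwards against 0.2 nM enzyme in pH 5.9 citric acid/KH2PO4, taurocholate, tween-20; blue fluorogenic substrate 80 uM, 40 min room temperature, stopped and read Ex 365/Em 440 for AC50.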

Experiment [2] in a line: AP1 Signaling Pathway (AID 357). Further: on the % scale 0 is the no-effect control and ±100 the full control effect. The note with it: ME-180 AP-1-bla reporter, EGF-induced, beta-lactamase ratio, 5 h; at 7.69 µM (top of the series) unless noted. The method in brief:
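ME-180 cells with beta-lactamase reporter under AP-1 response element, stimulated with EC50 EGF; compounds tested in titration series, 5 h at 37 °C. CCF4 substrate added 2.5 h at room temperature; 460/530 nm emission ratio gave %activity and AC50.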

Experiment [3] in a line: NFAT Signaling Pathway (AID 444).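 Further: carbachol stimulus at about its EC50 of 1 µM final; on the % scale 0 is the no-effect control and ±100 the full control effect.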 The conditions noted are these: Jurkat NFAT-bla M1, carbachol, beta-lactamase ratio, 5 h; at 7.69 µM (top of the series) unless noted. The method in brief: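 Jurkat cells carrying an NFAT-driven β-lactamase reporter and co-transfected muscarinic M1 receptor were treated with compound plus carbachol (1 uM final, an EC50 level) for 5 h at 37 °C. CCF4 loading followed for 1 h at RT; 460/530 nm ratio gave %activity.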

Experiment [4] is described as follows: Stat Signaling Pathway (AID 446).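 Further: ME-180 cervical cancer cells given 40 pM IL-6 alongside compound; SIE-controlled beta-lactamase reporter measured as 460/530 nm FRET emission ratio; on the % scale 0 is the no-effect control and ±100 the full control effect.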 The note with it: ME-180 SIE beta-lactamase reporter, IL-6 stimulated, 5 h; at 7.69 µM (top of the series) unless noted. Put shortly: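 Reporter line: ME-180 cervical carcinoma, SIE-beta-lactamase. Treatment: compound with 40 pM IL-6, 5 hrs, 37 C, in low-serum OPTI-MEM with 10 mM HEPES pH 7.3. Detection: 460/530 nm fluorescence.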

Experiment [5] deals with Glucocorticoid receptor (Homo sapiens) (UniProt P04150). Kind of experiment: GR-EFC Redistribution (AID 451; calls by dose curve; further: potency means the concentration at half of the fitted maximal effect). The conditions noted are these: CHO-K1 GR-EFC translocation, beta-gal luminescence, 2 h. The method in brief: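 CHO-K1 cells stably expressing nuclear-localized β-gal enzyme acceptor and GR fused C-terminally to the enzyme donor fragment; ligand-driven nuclear translocation restores β-gal by complementation. Compounds titrated up to 46 uM final, 2 h at 37 °C; luminescence read.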

Experiment [6] has as its target Mitogen-activated protein kinase 10 (Mus musculus) (UniProt Q61831). The experiment can be described thus: JNK3 AlphaScreen Assay (AID 530).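 Further: kinase came from lysate of stimulated human HepG2 cells; on the % scale 0 is the no-effect control and ±100 the full control effect.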 The note with it: JNK3 lysate, c-Jun phosphorylation; series mostly up to 57.1 µM. Put shortly: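 JNK3 came from HepG2 lysates pre-activated with IL-1beta and TNF-alpha and phosphorylated biotinylated GST-cJun (1-79) at 10 uM ATP, pH 7.6, room temperature. Compounds were titrated. AlphaScreen signal used anti-phospho-cJun (Ser73) antibody.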

Experiment [7] concerns the target 3',5'-cyclic-AMP phosphodiesterase 4B (Homo sapiens) (UniProt Q07343). Kind of experiment: qHTS Assay for Inhibitors of PDE-IV (AID 607; active means well fitted activation curve with a large enough effect in the main read-out, with a control signal flat, not every such curve was filed as active; further: % of control where 0% means no effect). The note with it: HEK293 ACTOne CNG channel cells, membrane potential fluorescence; series mostly up to 22.9 µM. The method in brief: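 Cell-based read-out of cAMP via a modified cyclic nucleotide-gated channel and membrane potential dye (535/590 nm) in HEK293 cells expressing PDE4 endogenously. Compounds tested up to 22.9 uM final; 100 uM RO 20-1724 reference.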

The nature of experiment [8]: Primary qHTS for small molecule stabilizers of the endoplasmic reticulum resident proteome: Secreted ER Calcium Modulated Protein (SERCaMP) assay (AID 1508630; active means well fitted curve in the direction sought with a large enough effect; an effect the other way counts as inactive or inconclusive; further: on the % scale 0 is the no-effect control and ±100 the full control effect). The conditions noted are these: SH-SY5Y GLuc-SERCaMP (Gaussia luciferase released on ER calcium loss) secretion, thapsigargin, luminescence; series mostly up to 38.4 µM. Put shortly: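 GLuc-SERCaMP-expressing SH-SY5Y cells, pretreated 16 h with compound, are challenged with thapsigargin to empty ER calcium stores; after 4 h, coelenterazine is added directly to the medium and luminescence is imaged.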

The target of experiment [9] is Cytochrome P450 3A4 (Homo sapiens) (UniProt P08684). The experiment can be described thus: qHTS Assay for Activators of Cytochrome P450 3A4 (AID 885; active means well fitted curve in the direction sought with a large enough effect; an effect the other way counts as inactive or inconclusive; further: nearly all actives have a fitted effect of over 65% in size). The note with it: recombinant CYP3A4, Luciferin-PPXE luminescence, 60 min; series mostly up to 57.1 µM. Put shortly:
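Signal was normalized against complete inhibition by 57 uM ketoconazole. The reaction used 20nM CYP3A4 with 25uM Luciferin-PPXE, 10-min compound preincubation and a 60-min NADPH-supported step at RT.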

Experiment [10] concerns the target Cytochrome P450 2C19 (Homo sapiens) (UniProt P33261). The experiment can be described thus: qHTS Assay for Inhibitors and Substrates of Cytochrome P450 2C19 (AID 899; active means well fitted curve in the direction sought with a large enough effect; an effect the other way counts as inactive or inconclusive; further: potency means the concentration at half of the fitted maximal effect; nearly all actives have a fitted effect of over 60% in size). The conditions noted are these: recombinant CYP2C19, luciferin-H EGE luminescence; series mostly up to 57.1 µM. Put shortly:
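NADPH-dependent conversion of Luciferin-H EGE (10uM, at KM) by 5nM enzyme in 50mM KPO4, 60 min at 37C following 10 min compound preincubation. Stopped with luciferin detection buffer; luminescence read after 20 min.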

In experiment [11] the target is Glucocorticoid receptor (Homo sapiens) (UniProt P04150). Kind of experiment: GR-GFP Redistribution (AID 450;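 active means compounds whose dose series gives a full or clear partial fitted curve of increased nuclear translocation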; further: potency means the concentration at half of the fitted maximal effect). The note with it: U2OS GR-GFP nuclear translocation, laser cytometry, 2 h.
The target in experiment [12] is Cytochrome P450 3A4 (Homo sapiens) (UniProt P08684). Kind of experiment: qHTS Assay for Inhibitors and Substrates of Cytochrome P450 3A4 (AID 884; active means well fitted curve in the direction sought with a large enough effect; an effect the other way counts as inactive or inconclusive; further: potency means the concentration at half of the fitted maximal effect; nearly all actives have a fitted effect of over 50% in size). The conditions noted are these: recombinant CYP3A4, Luciferin-PPXE luminescence; series mostly up to 57.1 µM. Put shortly: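 20 nM human CYP3A4 with 25 uM Luciferin-PPXE (at KM) in 200 mM KPO4, preincubated 10 min with compound; NADPH regeneration started a 60 min RT reaction. Luciferin detected by luminescence, normalized to 57 uM ketoconazole as full inhibition.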

Experiment [13] is described as follows: qHTS Assay for Identification of Small Molecule Agonists for Hypoxia Response Element Signaling Pathway (AID 914; active means well fitted activation curve with a large enough effect in the signal ratio, with a control signal flat, not every such curve was filed as active; the % refers to the signal ratio; further: % of control where 0% means no effect). The conditions noted are these: ME-180 (cervical carcinoma) HRE-bla reporter, beta-lactamase ratio, CoCl2, 17 h; activation: hits give high values. Put shortly:
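qHTS titration; ME-180 HRE-bla cells; EC50 CoCl2 co-treatment, 17 h at 37 degrees Celsius; CCF4 dye, ex 405nm, em 460nm and 530nm; %Activity from ratio; AC50.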

Experiment [14] in a line: Confirmation and Secondary Assay for Modulators of Hemoglobin Beta Chain Splicing at IVS2 654 locus (AID 910; active means well fitted curve in the direction sought with a large enough effect; an effect the other way counts as inactive or inconclusive;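 further: per-well total GFP intensity by laser scanning cytometry after 2-day treatment; % of control where 0% means no effect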). The note with it: HeLa EGFP-654 splicing reporter, GFP fluorescence, 48 h; series mostly up to 38.3 µM. The method in brief:
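HeLa cells stably carrying EGFP interrupted by mutant beta-globin IVS2-654 intron (CMV-driven) were treated with compound for 2 days at 37C; corrected splicing was scored as total peak GFP intensity per well (488 nm excitation, 500-520 nm emission).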

Experiment [15] is described as follows: Confirmation and Secondary Assay for Modulators of Hemoglobin Beta Chain Splicing at IVS2 705 locus (AID 930; active means well fitted curve in the direction sought with a large enough effect; an effect the other way counts as inactive or inconclusive;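 further: GFP fluorescence per well restored by corrected splicing of the IVS2-705 intron in EGFP; % of control where 0% means no effect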). The note with it: HeLa EGFP-705 splicing reporter, GFP fluorescence, 48 h; series mostly up to 38.3 µM. The method in brief: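 Secondary splice-site specificity test uses HeLa expressing CMV-driven EGFP interrupted by IVS2-705; cells were treated 2 days at 37C with 500 nM antisense PNA as positive control.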

Experiment [16] addresses Ubiquitin carboxyl-terminal hydrolase 1 (Homo sapiens) (UniProt O94782). Kind of experiment: Inhibitors of USP1/UAF1: Pilot qHTS (AID 504865; active means well fitted curve in the direction sought with a large enough effect; an effect the other way counts as inactive or inconclusive;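 further: rhodamine fluorescence freed from ubiquitin-rhodamine substrate followed over time; top concentration of the series differs between compounds; on the % scale 0 is the no-effect control and ±100 the full control effect; nearly all actives have a fitted effect of over 35% in size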). The note with it: purified USP1/UAF1, Ub-rhodamine cleavage fluorescence; series mostly up to 54.9 µM. The method in brief:
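Deubiquitinase activity followed as kinetic rhodamine fluorescence release from 150 nM Ub-Rho. 1 nM USP1/UAF1 with compound, after 15 min room-temperature preincubation, in HEPES pH 7.8 buffer containing TCEP, EDTA, BSA and Tween-20.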

Sequence of Lysosomal acid glucosylceramidase (Homo sapiens) (P04062 whole entry, looked up): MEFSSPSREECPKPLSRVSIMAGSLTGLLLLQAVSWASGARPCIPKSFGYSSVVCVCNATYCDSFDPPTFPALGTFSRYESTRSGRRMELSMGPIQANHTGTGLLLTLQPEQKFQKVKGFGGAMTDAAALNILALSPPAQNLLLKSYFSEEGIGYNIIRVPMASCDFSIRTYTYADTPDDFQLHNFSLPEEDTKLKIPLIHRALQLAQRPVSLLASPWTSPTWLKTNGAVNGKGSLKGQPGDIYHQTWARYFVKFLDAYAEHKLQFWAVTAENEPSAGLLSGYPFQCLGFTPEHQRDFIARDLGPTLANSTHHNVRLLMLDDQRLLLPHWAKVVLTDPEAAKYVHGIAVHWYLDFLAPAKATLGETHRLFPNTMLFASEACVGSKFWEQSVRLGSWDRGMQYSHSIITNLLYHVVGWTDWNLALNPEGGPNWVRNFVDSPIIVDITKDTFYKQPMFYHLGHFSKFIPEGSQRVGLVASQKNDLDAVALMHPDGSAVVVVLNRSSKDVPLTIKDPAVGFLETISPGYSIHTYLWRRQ
Sequence of 3',5'-cyclic-AMP phosphodiesterase 4B (Homo sapiens) (Q07343 whole entry, looked up): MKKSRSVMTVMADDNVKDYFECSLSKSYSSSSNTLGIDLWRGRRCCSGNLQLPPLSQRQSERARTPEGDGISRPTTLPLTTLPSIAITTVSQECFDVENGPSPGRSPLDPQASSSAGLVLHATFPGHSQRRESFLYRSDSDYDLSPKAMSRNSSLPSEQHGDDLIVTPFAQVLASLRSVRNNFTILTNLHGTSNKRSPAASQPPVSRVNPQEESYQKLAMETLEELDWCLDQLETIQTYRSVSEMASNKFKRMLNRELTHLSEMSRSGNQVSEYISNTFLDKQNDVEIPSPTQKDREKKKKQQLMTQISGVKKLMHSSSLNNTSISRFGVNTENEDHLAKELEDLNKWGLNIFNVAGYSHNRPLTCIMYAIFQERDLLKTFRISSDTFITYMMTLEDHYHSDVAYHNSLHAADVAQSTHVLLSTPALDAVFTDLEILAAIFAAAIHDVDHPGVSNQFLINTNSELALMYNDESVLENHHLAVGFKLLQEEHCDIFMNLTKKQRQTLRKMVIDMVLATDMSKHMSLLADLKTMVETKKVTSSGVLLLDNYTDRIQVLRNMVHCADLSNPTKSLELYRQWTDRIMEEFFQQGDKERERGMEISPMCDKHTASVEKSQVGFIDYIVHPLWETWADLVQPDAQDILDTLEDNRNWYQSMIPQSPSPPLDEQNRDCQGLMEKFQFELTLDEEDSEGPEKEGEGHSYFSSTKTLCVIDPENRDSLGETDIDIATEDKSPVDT
Sequence of Glucocorticoid receptor (Homo sapiens) (P04150 whole entry, looked up, the tested form may be a part): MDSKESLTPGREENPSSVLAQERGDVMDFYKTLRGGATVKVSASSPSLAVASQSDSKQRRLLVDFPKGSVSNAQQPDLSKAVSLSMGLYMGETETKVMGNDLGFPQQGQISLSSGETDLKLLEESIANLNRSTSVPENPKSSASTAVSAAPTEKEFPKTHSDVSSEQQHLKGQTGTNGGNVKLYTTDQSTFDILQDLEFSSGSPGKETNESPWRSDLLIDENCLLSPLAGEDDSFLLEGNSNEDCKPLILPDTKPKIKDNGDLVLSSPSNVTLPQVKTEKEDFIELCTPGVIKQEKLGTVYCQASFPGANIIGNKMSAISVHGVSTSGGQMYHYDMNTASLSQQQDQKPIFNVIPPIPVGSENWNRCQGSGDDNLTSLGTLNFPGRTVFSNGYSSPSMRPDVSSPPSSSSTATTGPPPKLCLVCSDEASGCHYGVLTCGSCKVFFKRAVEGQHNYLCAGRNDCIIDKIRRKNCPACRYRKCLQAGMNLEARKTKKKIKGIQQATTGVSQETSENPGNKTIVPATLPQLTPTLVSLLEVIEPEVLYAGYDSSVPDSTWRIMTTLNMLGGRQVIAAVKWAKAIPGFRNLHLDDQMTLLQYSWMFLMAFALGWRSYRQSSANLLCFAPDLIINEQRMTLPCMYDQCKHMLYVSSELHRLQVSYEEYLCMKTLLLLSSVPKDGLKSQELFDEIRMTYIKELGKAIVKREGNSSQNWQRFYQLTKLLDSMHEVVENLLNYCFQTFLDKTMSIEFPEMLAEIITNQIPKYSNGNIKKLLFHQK
Sequence of Cytochrome P450 3A4 (Homo sapiens) (P08684 whole entry, looked up): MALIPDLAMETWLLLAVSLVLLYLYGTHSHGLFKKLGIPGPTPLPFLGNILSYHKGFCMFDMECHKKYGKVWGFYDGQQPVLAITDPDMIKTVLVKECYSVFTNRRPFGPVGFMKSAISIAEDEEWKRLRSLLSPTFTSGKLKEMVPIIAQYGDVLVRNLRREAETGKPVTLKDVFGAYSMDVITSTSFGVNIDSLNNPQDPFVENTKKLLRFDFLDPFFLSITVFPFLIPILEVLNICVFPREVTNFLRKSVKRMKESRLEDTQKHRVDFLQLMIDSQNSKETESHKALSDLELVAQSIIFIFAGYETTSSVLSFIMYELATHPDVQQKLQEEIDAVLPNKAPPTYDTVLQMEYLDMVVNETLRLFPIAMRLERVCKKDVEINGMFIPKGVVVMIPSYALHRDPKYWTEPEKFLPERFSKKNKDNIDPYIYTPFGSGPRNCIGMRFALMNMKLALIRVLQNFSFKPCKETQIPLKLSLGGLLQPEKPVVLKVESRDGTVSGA
Sequence of Cytochrome P450 2C19 (Homo sapiens) (P33261 whole entry, looked up): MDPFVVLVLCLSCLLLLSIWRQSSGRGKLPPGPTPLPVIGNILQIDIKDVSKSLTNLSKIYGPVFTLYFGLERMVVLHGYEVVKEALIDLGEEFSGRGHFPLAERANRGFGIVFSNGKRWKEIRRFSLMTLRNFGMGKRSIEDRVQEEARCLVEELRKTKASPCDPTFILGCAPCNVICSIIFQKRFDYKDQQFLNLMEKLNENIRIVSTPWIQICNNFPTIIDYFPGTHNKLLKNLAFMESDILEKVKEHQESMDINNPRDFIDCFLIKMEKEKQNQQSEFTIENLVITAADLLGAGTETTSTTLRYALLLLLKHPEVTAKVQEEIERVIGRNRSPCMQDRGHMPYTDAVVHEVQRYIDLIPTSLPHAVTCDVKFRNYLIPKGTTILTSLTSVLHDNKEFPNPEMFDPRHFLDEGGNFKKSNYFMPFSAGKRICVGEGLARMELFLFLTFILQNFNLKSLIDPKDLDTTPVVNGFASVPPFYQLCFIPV
Sequence of Ubiquitin carboxyl-terminal hydrolase 1 (Homo sapiens) (O94782 whole entry, looked up): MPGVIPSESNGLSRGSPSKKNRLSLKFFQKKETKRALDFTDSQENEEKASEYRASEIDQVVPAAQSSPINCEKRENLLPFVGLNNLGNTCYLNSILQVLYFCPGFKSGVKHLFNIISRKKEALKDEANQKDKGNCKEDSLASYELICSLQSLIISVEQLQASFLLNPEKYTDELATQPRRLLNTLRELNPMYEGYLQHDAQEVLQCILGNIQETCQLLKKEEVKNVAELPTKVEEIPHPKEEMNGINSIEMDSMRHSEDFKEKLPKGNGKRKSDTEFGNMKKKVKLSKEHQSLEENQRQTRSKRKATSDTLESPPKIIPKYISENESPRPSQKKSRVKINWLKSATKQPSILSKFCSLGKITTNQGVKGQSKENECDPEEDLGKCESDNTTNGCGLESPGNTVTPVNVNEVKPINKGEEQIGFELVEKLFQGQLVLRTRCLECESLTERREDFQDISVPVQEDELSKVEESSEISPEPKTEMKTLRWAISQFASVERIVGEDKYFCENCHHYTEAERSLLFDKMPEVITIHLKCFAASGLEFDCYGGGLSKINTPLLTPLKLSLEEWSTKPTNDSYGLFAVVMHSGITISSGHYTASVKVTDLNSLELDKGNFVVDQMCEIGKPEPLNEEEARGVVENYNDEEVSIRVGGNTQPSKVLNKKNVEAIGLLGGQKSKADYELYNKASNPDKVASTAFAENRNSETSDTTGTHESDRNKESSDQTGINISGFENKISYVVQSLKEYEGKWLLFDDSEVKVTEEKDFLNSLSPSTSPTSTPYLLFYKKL

Take `O=C(Nc1ccccc1)N1CCC2(CCNCC2)CC1`: the Potency was greater than 11.4 µM in [1] and greater than 46 µM in experiment [5]. Besides, the activity change, negative = inhibition in experiment [2] is -1.92%; in experiment [3] it was -7.88%. Moreover, the activity, negative = inhibition in [4] was 10.8%. The Potency entry in experiment [6] and in experiment [7] was “inactive” throughout. Further, in [8], the result was inactive.

Consider `O=C(Nc1cccc(F)c1)N1CCC2(CC1)CCN(C(=O)c1ccncc1)CC2`, for which the Potency was greater than 11.4 µM in experiment [1] and greater than 46 µM in experiment [5]. The activity change, negative = inhibition in experiment [2] was -9.1%; in experiment [3], -6.93%. Moreover, the activity, negative = inhibition in experiment [4] was -7.63%. The Potency result in [6], in [7] and in experiment [9] was “inactive” each time. Besides, the outcome in experiment [8] was inactive.

For `O=C(c1ccncc1)N1CCC2(CC1)CCN(c1ncccn1)CC2`, the Potency in experiment [1] is greater than 11.4 µM; in [5], greater than 46 µM; in [10], 2.51 µM (active). Moreover, the activity change, negative = inhibition in experiment [2] is -2.2%; in experiment [3], 11.7%. The Potency entry in experiment [6] and in experiment [7] was “inactive” each time. For the same compound, the result in experiment [8] was inactive.

Regarding `CCNc1ncc2nc(-c3cccs3)c(=O)n(-c3ccc(OC)cc3)c2n1`, the Potency in experiment [1] was greater than 11.4 µM; in experiment [11], greater than 9.22 µM; in [5], greater than 46 µM. In addition, the activity change, negative = inhibition in experiment [2] was -0.164%; in [3], -15.9%. Moreover, the Potency entry in experiment [6] is “inactive”. The outcome in [8] was inactive.

As for `COCCn1c(=O)c(-c2ccc(OC)cc2)nc2cnc(Nc3ccccc3)nc21`, the Potency in [1] is greater than 11.4 µM; in experiment [11], greater than 9.22 µM; in experiment [5] it was greater than 46 µM. The activity change, negative = inhibition in experiment [2] is 6.46%; in experiment [3], -9.78%. In addition, the Potency result in experiment [6] and in experiment [7] was “inactive” throughout. Further, the outcome in experiment [8] was inactive.

Consider `N#CCCn1c(=O)cnc2cnc(Nc3ccccc3)nc21`, for which the results for the Potency in experiment [1], in experiment [11] and in [5] were greater than 11.4 µM, greater than 9.22 µM and greater than 46 µM, respectively. Further, the values for the activity change, negative = inhibition in [2] and in [3] were -26.6% and -3.19%, respectively. The Potency result in experiment [6] is “inactive”. Besides, the result in experiment [8] was inactive.

Regarding `O=C(c1ccncc1)N1CCC[C@@]2(CCN(Cc3cc(C(F)(F)F)cc(C(F)(F)F)c3)C2)C1`, the values for the Potency in experiment [1] and in [5] were greater than 11.4 µM and greater than 46 µM, respectively. Moreover, the activity change, negative = inhibition in experiment [2] is 8.67%. Besides, in experiment [4], the activity, negative = inhibition was -0.599%. Moreover, the Potency entry in experiment [6] and in [7] was “inactive” each time. For the same compound, in [8], the result was inactive.

Regarding `O=C(c1ccco1)N1CCC2(CCCN(c3cccc(-c4ccccc4)c3)C2)CC1`, the Potency in experiment [1] was greater than 11.4 µM; in experiment [5] it was greater than 46 µM. Besides, the activity change, negative = inhibition in experiment [2] was 12.9%. Further, the activity, negative = inhibition in [4] was -5.55%. Moreover, the Potency result in [6] is “inactive”. In addition, in [8], the outcome was inactive.

Turning to `c1cncc(-c2nc(NCCN3CCOCC3)c3ccccc3n2)c1`, the Potency was greater than 11.4 µM in experiment [1], greater than 46 µM in [11], greater than 46 µM in [5] and 7.94 µM (active) in experiment [12]. Moreover, the activity change, negative = inhibition in experiment [2] is -8.53%; in experiment [3], 7.81%. For the same compound, the Potency entry in experiment [6], in [7] and in experiment [9] was “inactive” throughout. In addition, the result in [8] was inactive.

Consider `CC(=O)N1CCC2(CC1)CCN(c1ccccc1)CC2`, for which the figures for the Potency in [1] and in [5] were greater than 11.4 µM and greater than 46 µM, respectively. Moreover, the activity change, negative = inhibition in [2] was 16.1%; in experiment [3] it was -0.227%. Further, the activity, negative = inhibition in [4] is 2.99%. The Potency result in experiment [6] and in [7] was “inactive” in each case. In addition, in experiment [13], the activation was -2.78%. Further, the result in [8] was inactive.

With `COc1cccc(Cn2c(=O)c(-c3cccs3)nc3cnc(Nc4ccccc4)nc32)c1`, the values for the Potency in [1], in experiment [11] and in experiment [5] were greater than 11.4 µM, greater than 9.22 µM and greater than 46 µM, respectively. Further, the activity change, negative = inhibition in experiment [2] was -5.18%. The activity, negative = inhibition in experiment [4] was -0.21%. For the same compound, the Potency result in experiment [6] and in experiment [7] was “inactive” each time. Moreover, the result in experiment [8] was inactive.

Take `CN(C)Cc1ccccc1-c1cncnc1Nc1ccc(F)cc1`: the Potency in experiment [1] is greater than 11.4 µM; in [11], greater than 46 µM; in experiment [5], greater than 46 µM. The activity change, negative = inhibition in experiment [2] is 18.9%. Moreover, the activity, negative = inhibition in experiment [4] is 15.8%. The Potency entry in [6], in experiment [7], in [14] and in experiment [16] was “inactive” each time. In addition, the compound was called inactive in [15] and in experiment [8].

For the compound `Cc1noc(C)c1C(=O)N1CCC2(CCCN(c3ccccn3)C2)CC1`, the Potency in experiment [1] was greater than 11.4 µM; in experiment [5], greater than 46 µM. The activity change, negative = inhibition in experiment [2] is -4.45%; in [3] it was -10.8%. In experiment [4], the activity, negative = inhibition is -8.83%. In addition, the Potency result in [6], in [7] and in experiment [9] was “inactive” each time. Moreover, in experiment [8], the outcome was inactive.
